In all, about 5,500 compounds went through this assay and about 2,000 (36%) were called active. Another 18% or so got no clear call; they are omitted. Rule as the data show it: active = normalized growth mostly below about 0.91 (no sharp cut-off); inconclusive = no clear call, values can overlap the other calls; inactive = mostly above about 0.92. Some of the results follow.
Experiment: chemical genetic growth profiling, strain panel (AID 1159580);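 also: tested at 20 µM; growth read once vehicle control cultures reached saturation at 30 °C; 1 = growth at the plate median or of vehicle wells; lower values mean less growth of the strain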
Conditions: S. cerevisiae deletion strains, growth OD
[1] = locus YAR019C, strain CDC15, stronger effect = lower value
[2] = locus YBL105C, strain PKC1, stronger effect = lower value
[3] = locus YBR136W, strain MEC1, stronger effect = lower value
[4] = locus YBR160W, strain CDC28, stronger effect = lower value
[5] = locus YDL017W, strain CDC7, stronger effect = lower value
[6] = locus YDL028C, strain MPS1, stronger effect = lower value
[7] = locus YDL101C, strain DUN1, stronger effect = lower value
[8] = locus YDL108W, strain KIN28, stronger effect = lower value
[9] = locus YDL214C, strain PRR2, stronger effect = lower value
[10] = locus YDR052C, strain DBF4, stronger effect = lower value
[11] = locus YDR054C, strain cdc34, stronger effect = lower value
[12] = locus YDR226W, strain ADK1, stronger effect = lower value
[13] = locus YER123W, strain YCK3, stronger effect = lower value
[14] = locus YFR003C, strain YPI1, stronger effect = lower value
[15] = locus YGR040W, strain KSS1, stronger effect = lower value
[16] = locus YGR052W, strain FMP48, stronger effect = lower value
[17] = locus YGR092W, strain DBF2, stronger effect = lower value
[18] = locus YHR030C, strain SLT2, stronger effect = lower value
[19] = locus YIL147C, strain SLN1, stronger effect = lower value
[20] = locus YJL095W, strain BCK1, stronger effect = lower value
[21] = locus YJL128C, strain PBS2, stronger effect = lower value
[22] = locus YJR016C, strain ILV3, stronger effect = lower value
[23] = locus YJR066W, strain TOR1 (second series), stronger effect = lower value
[24] = locus YJR066W, strain TOR1, stronger effect = lower value
[25] = locus YKL048C, strain ELM1, stronger effect = lower value
[26] = locus YKL067W, strain YNK1, stronger effect = lower value
[27] = locus YKL101W, strain HSL1, stronger effect = lower value
[28] = locus YKL203C, strain TOR2, stronger effect = lower value
[29] = locus YLR113W, strain HOG1, stronger effect = lower value
[30] = locus YLR133W, strain CKI1, stronger effect = lower value
[31] = locus YLR403W, strain SFP1, stronger effect = lower value
[32] = locus YML070W, strain DAK1, stronger effect = lower value
[33] = locus YMR001C, strain CDC5, stronger effect = lower value
[34] = locus YMR205C, strain PFK2 (second series), stronger effect = lower value
[35] = locus YNL006W, strain LST8, stronger effect = lower value
[36] = locus YNL020C, strain ARK1, stronger effect = lower value
[37] = locus YNL161W, strain CBK1, stronger effect = lower value
[38] = locus YNL183C, strain NPR1, stronger effect = lower value
[39] = locus YNL207W, strain RIO2, stronger effect = lower value
[40] = locus YOR119C, strain RIO1, stronger effect = lower value
[41] = locus YOR329C, strain SCD5, stronger effect = lower value
[42] = locus YPL153C, strain RAD53, stronger effect = lower value
[43] = locus YPL209C, strain IPL1, stronger effect = lower value
[44] = locus YPL256C, strain CLN2, stronger effect = lower value
[45] = locus YPR106W, strain ISR1, stronger effect = lower value
[46] = locus YPR111W, strain DBF20, stronger effect = lower value
[47] = strain NNK1, stronger effect = lower value

Measured: normalized growth

CC(C)/C(=N/OC(=O)c1ccc([N+](=O)[O-])cc1)c1ccccc1
inactive: [1] 0.974 | [2] 0.965 | [3] 0.967 | [4] 0.957 | [5] 0.963 | [6] 0.955 | [7] 0.952 | [8] 0.962 | [10] 0.979 | [11] 0.955 | [12] 0.949 | [13] 0.909 | [14] 0.96 | [16] 0.814 | [17] 0.843 | [19] 0.96 | [20] 0.745 | [21] 0.943 | [22] 0.957 | [24] 0.769 | [25] 0.991 | [26] 0.911 | [28] 0.802 | [32] 0.909 | [38] 0.595 | [39] 0.955 | [40] 0.814 | [42] 0.671 | [43] 0.966 | [45] 0.978 | [46] 0.972 | [47] 0.97
active: [9] 0.148 | [15] 0.231 | [18] 0.337 | [23] 0.137 | [27] 0.242 | [29] 0.604 | [30] 0.175 | [31] 0.0636 | [33] 0.384 | [34] 0.126 | [35] 0.507 | [36] 0.174 | [37] 0.378 | [41] 0.637 | [44] 0.582

N/C(=N/OC(=O)c1cnn(-c2ccc([N+](=O)[O-])cc2)c1C(F)(F)F)c1ccc(Cl)cc1
inactive: [1] 0.985 | [2] 0.972 | locus YBR135W, strain CKS1, stronger effect = lower value 0.964 | [3] 0.971 | [4] 0.974 | [5] 0.984 | [6] 0.985 | [7] 0.992 | [8] 0.975 | locus YDL132W, strain cdc53, stronger effect = lower value 0.974 | [9] 0.937 | [10] 0.983 | [11] 0.97 | [12] 0.982 | locus YDR477W, strain SNF1, stronger effect = lower value 0.944 | [13] 0.96 | locus YER133W, strain GLC7, stronger effect = lower value 0.82 | locus YFL009W, strain cdc4, stronger effect = lower value 0.982 | locus YFL029C, strain CAK1, stronger effect = lower value 0.973 | [14] 0.98 | locus YFR019W, strain FAB1, stronger effect = lower value 0.974 | locus YFR028C, strain CDC14, stronger effect = lower value 0.979 | [15] 0.916 | [16] 1.06 | [17] 0.964 | [18] 1.01 | locus YHR079C, strain IRE1, stronger effect = lower value 1.04 | locus YHR082C, strain KSP1, stronger effect = lower value 1.07 | locus YHR205W, strain SCH9, stronger effect = lower value 0.699 | [19] 0.979 | [20] 1.04 | [21] 0.98 | locus YJL157C, strain FAR1, stronger effect = lower value 0.973 | [22] 0.976 | [23] 0.955 | [24] 1.01 | [25] 0.993 | [26] 0.972 | [27] 0.983 | locus YKL193C, strain SDS22, stronger effect = lower value 0.982 | [28] 1.04 | [29] 0.98 | [30] 0.881 | [31] 0.74 | [32] 0.92 | [33] 0.981 | [34] 0.886 | locus YMR277W, strain FCP1, stronger effect = lower value 0.981 | [35] 0.99 | [36] 0.989 | [37] 0.979 | [38] 1.01 | [39] 0.98 | locus YNL222W, strain SSU72, stronger effect = lower value 0.969 | locus YNL307C, strain MCK1 (second series), stronger effect = lower value 0.987 | locus YOL078W, strain AVO1, stronger effect = lower value 0.969 | locus YOL136C, strain PFK27, stronger effect = lower value 0.979 | locus YOR061W, strain CKA2, stronger effect = lower value 0.912 | [40] 1.06 | locus YOR231W, strain MKK1, stronger effect = lower value 0.961 | [41] 0.985 | locus YPL031C, strain PHO85, stronger effect = lower value 0.974 | [42] 0.976 | locus YPL204W, strain HRR25, stronger effect = lower value 1.01 | [43] 0.978 | [44] 0.961 | locus YPR025C, strain CCL1, stronger effect = lower value 0.973 | [45] 0.993 | [46] 0.976 | [47] 0.995 | strain TSCII, stronger effect = lower value 0.989

— PubChem BioAssay AID1159580 (chemical genetic matrix, 2015)
